These sequences were tested against CHRM2 (assay: pooled miR-30 sensor sort-seq; sequence = guide strand). Conditions: shRNA.
Note: reference of the scale not given here.

Row | Sequence | sensor-assay potency score (higher = more potent)
1 | TAGAAGGCTGCAATAGCCGTAC | -0.0525
2 | TTAATGAGCACCATGACATTGT | -0.0449
3 | TTTGTGACACAGAAGTACCTGT | 0.495
4 | TATTCTGCTTTTCATCTCCATT | -1.16
5 | TTCTTGTCCTTCTTTATCCTGC | -0.0112
6 | TAAAAAGTAATTGTTGACGGTC | 0.0384
7 | TTTTGTGACACAGAAGTACCTG | 0.758
8 | TTCATAACTGAGGCATTGCTGA | -0.852
9 | ATAAGGACTTGTAAGAGCCAGG | -0.765

These sequences were tested against CHRNA1 in the same assay as above. Conditions: shRNA.

Row | Sequence | sensor-assay potency score (higher = more potent)
10 | TTAGAACATCAGCAACTCCCTA | -0.4
11 | TTTGTCTTGCTTTTCTCTGGAT | -0.428
12 | TAGAACATCAGCAACTCCCTAG | 0.223
13 | ATTTACTTCATCCACATTGATG | -1.52
14 | TAGGTCACGGAGTGCTTCCAGC | -1.17
15 | TAGCTTTGCCACCAGACGGGTC | -1.08
16 | TTGACAATAGCAAAGTCACCAT | -0.507
17 | TTGTCTTGCTTTTCTCTGGATG | -0.807
18 | TAAGTATGGAATATAACACGTT | -0.0814
19 | TAGACAAATCTTCCTCTCCTGC | -0.927
20 | TACTGCTTCCTCTCTCTCCAAA | -0.987
21 | TTGCAACGTACTTCCACTCTGC | 0.505
22 | TAGCAAAGTCACCATCTGCATT | -1.03
23 | TTCTTAGTAGGTACAAAACTGA | -0.855
24 | TTTTTTAGTGATTAGTTTCATT | -0.783
25 | TAGCTTTTAAAGATGGCTGGAG | -0.126
26 | TATAACAGCAATGACAATGCAA | 0.464
27 | TAAGCAAAGAATACACTTCATT | -1.02
28 | TACTGCAGGAGCACTTTGGTGA | 0.163
29 | TTGATGGCCACGACAGAGCCGT | -0.893
30 | TTCATCCACATTGATGAGCTGT | -0.162
